From the supplement of paper PMC3414501 come the findings set out here.

Counter-ions that a name gives are not always drawn.

In assay [1] the test system is S. cerevisiae SK1 pCDA2-eGFP (USY613), sporulating. Kind of assay: CDA2-GFP sporulation assay sensitivity score (z-score vs DMSO controls); higher = stronger inhibition of sporulation, active = hit call of the paper.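 Also: active if sensitivity score above 5.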
For assay [2], the system named is S. cerevisiae NKY1551 his4x/his4B, sporulating. Kind of assay: HIS4 meiotic recombination assay sensitivity score (z-score vs DMSO controls); higher = stronger inhibition of sporulation/recombination, active = hit call of the paper.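 Also: active if sensitivity score above 5.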
In assay [3] the test system is S. cerevisiae AD1-9 (efflux-pump deficient), vegetative growth in YPD. Kind of assay: growth sensitivity score (doubling time z-score vs DMSO controls); higher = slower growth, strongly negative scores also mark growth inhibition (complete suppression), active = hit call of the paper. A digest of the protocol: (§1)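 Saccharomyces cerevisiae strains BY4741 and AD1-9 were seeded in rich medium in microtiter plates at an OD600 of 0.065. Compounds were added at a 1:100 dilution of DMSO stock. Optical density was read every 15 min for 24 hours on a Tecan GENios reader. Average doubling time was the time taken to reach a set generation point divided by generation number, and the growth sensitivity score was (compound mean − DMSO-control mean)/DMSO-control SD, using eight DMSO controls per experiment.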

Assay [4] relates to S. cerevisiae BY4741 (wild-type), vegetative growth in YPD. The description is as above. A digest of the protocol:
as §1

For the compound `O=C1[C@H]2CCCC[C@H]2C(=O)N1CCCCN1CCN(c2nsc3ccccc23)CC1` [Perospirone hydrochloride] (stock concentration (mM, diluted 1:100): 9.4), the “CDA2-GFP sporulation assay sensitivity score” value in assay [1] was 2.69 (inactive). The “HIS4 meiotic recombination assay sensitivity score” value in assay [2] is -2.62 (inactive). Besides, the growth sensitivity score is 2.19 (active) in assay [3] and 3.13 (active) in assay [4].
With `CCOC(=O)C1=C(C)NC(C)=C(C(=O)OC)C1c1cccc([N+](=O)[O-])c1` (stereo not drawn) [Nitrendipine] (stock concentration (mM, diluted 1:100): 10), the “CDA2-GFP sporulation assay sensitivity score” value in assay [1] is 10.3 (active). Besides, the “HIS4 meiotic recombination assay sensitivity score” value in assay [2] was 1.41 (inactive). Besides, the growth sensitivity score in assay [3] is 23.1 (active); in assay [4], 1.09 (inactive).
As for `CN1C2CCCC1CC(NC(=O)c1nn(C)c3ccccc13)C2` (stereo not drawn) [Granisetron hydrochloride] (stock concentration (mM, diluted 1:100): 9), the “CDA2-GFP sporulation assay sensitivity score” value in assay [1] is 2.25 (inactive). Further, in assay [2], the “HIS4 meiotic recombination assay sensitivity score” value was 0.28 (inactive). In addition, the growth sensitivity score was -1.22 (inactive) in assay [3] and -0.57 (inactive) in assay [4].
For `COc1ccc(-c2cc(=O)c3c(OC)c(OC)c(OC)c(OC)c3o2)cc1OC` [Nobiletin] (stock concentration (mM, diluted 1:100): 10), the “CDA2-GFP sporulation assay sensitivity score” value in assay [1] is 5.43 (inactive). For the same compound, in assay [2], the “HIS4 meiotic recombination assay sensitivity score” value is 1.02 (inactive). The growth sensitivity score in assay [3] is 3.87 (active); in assay [4], 4.43 (active).
Regarding `O=C(CCCN1CCC(O)(c2ccc(Cl)cc2)CC1)c1ccc(F)cc1` [Haloperidol] (stock concentration (mM, diluted 1:100): 10), the “CDA2-GFP sporulation assay sensitivity score” value in assay [1] is 8.19 (active). The “HIS4 meiotic recombination assay sensitivity score” value in assay [2] was 7.67 (active). In addition, the growth sensitivity score in assay [3] is 22.7 (active); in assay [4], 5.41 (active).
The like results for `NC(=O)OCC(COC(N)=O)c1ccccc1` [Felbamate] (stock concentration (mM, diluted 1:100): 14) were, in that order, -0.27 (inactive), -0.45 (inactive), -0.62 (inactive) and -0.94 (inactive).
Consider `NC(N)=Nc1nc(CSCC/C(N)=N/S(N)(=O)=O)cs1` [Famotidine] (stock concentration (mM, diluted 1:100): 10), for which, in assay [1], the “CDA2-GFP sporulation assay sensitivity score” value is 0.3 (inactive). Besides, the “HIS4 meiotic recombination assay sensitivity score” value in assay [2] was -0.42 (inactive). The growth sensitivity score in assay [3] is -2.06; in assay [4], -0.98 (inactive).
In the case of `O=[N+]([O-])c1cccc2cn[nH]c12` [7-Nitroindazole] (stock concentration (mM, diluted 1:100): 10), the “CDA2-GFP sporulation assay sensitivity score” value in assay [1] is 2.93 (inactive). Besides, the “HIS4 meiotic recombination assay sensitivity score” value in assay [2] is -1.75 (inactive). For the same compound, the growth sensitivity score in assay [3] was -1.05 (inactive); in assay [4], 0.06 (inactive).
Take `Cc1ncc([N+](=O)[O-])n1CCO` [Metronidazole] (stock concentration (mM, diluted 1:100): 10): the “CDA2-GFP sporulation assay sensitivity score” value in assay [1] is 0.28 (inactive). Also, the “HIS4 meiotic recombination assay sensitivity score” value in assay [2] is 0.15 (inactive). Further, the growth sensitivity score in assay [3] was -0.99 (inactive); in assay [4] it was -0.2 (inactive).
Turning to `Nc1c2c(nc3c1CCC3)CCCC2` [Amiridine] (stock concentration (mM, diluted 1:100): 10), in assay [1], the “CDA2-GFP sporulation assay sensitivity score” value was 2.39 (inactive). Further, the “HIS4 meiotic recombination assay sensitivity score” value in assay [2] is 1.51 (inactive). For the same compound, the growth sensitivity score is 4.09 (active) in assay [3] and 4.93 (active) in assay [4].
On to `O=C(c1ccccc1)c1ccc2n1CCC2C(=O)O` (stereo not drawn) [Toradol] (stock concentration (mM, diluted 1:100): 6.8), for which the “CDA2-GFP sporulation assay sensitivity score” value in assay [1] is -1.05 (inactive). The “HIS4 meiotic recombination assay sensitivity score” value in assay [2] is -1.15 (inactive). In addition, the values for the growth sensitivity score in assay [3] and in assay [4] were 0.21 (inactive) and 0.91 (inactive), respectively.
`CN1CCc2cc(Cl)c(O)cc2[C@@H](c2ccccc2)C1` (stock concentration (mM, diluted 1:100): 9.9): the “CDA2-GFP sporulation assay sensitivity score” value in assay [1] is 15.9 (active). In assay [2], the “HIS4 meiotic recombination assay sensitivity score” value is 3.2 (inactive). The growth sensitivity score in assay [3] is 0.38 (inactive); in assay [4], -0.55 (inactive).
As for `CN1CCN(c2c(F)cc3c(=O)c(C(=O)O)cn4c3c2SCC4)CC1` [Rufloxacin hydrochloride] (stock concentration (mM, diluted 1:100): 10), in assay [1], the “CDA2-GFP sporulation assay sensitivity score” value is -0.17 (inactive). Further, in assay [2], the “HIS4 meiotic recombination assay sensitivity score” value is -0.04 (inactive). Besides, the growth sensitivity score in assay [3] was 17.4 (active); in assay [4], -0.18 (inactive).
In the case of `CCCCN1CCCC1CNC(=O)c1cc(C#N)c2ccccc2c1OC` (stereo not drawn) [Nafadotride] (stock concentration (mM, diluted 1:100): 10), the “CDA2-GFP sporulation assay sensitivity score” value in assay [1] was 3.66 (inactive). In addition, the “HIS4 meiotic recombination assay sensitivity score” value in assay [2] is -0.64 (inactive). The growth sensitivity score was -2.8 in assay [3] and -0.11 (inactive) in assay [4].
`CC(C)(C)C(O)/C=C/c1ccc2c(c1)OCO2` (stereo not drawn) [Stiripentol] (stock concentration (mM, diluted 1:100): 10): in assay [1], the “CDA2-GFP sporulation assay sensitivity score” value was 5.09 (inactive). The “HIS4 meiotic recombination assay sensitivity score” value in assay [2] is 1.81 (inactive). For the same compound, the growth sensitivity score in assay [3] is 5.27 (active); in assay [4], 2.6 (active).
In the case of `CCCCCCCCCCC[C@@H](C[C@@H]1OC(=O)[C@H]1CCCCCC)OC(=O)[C@H](CC(C)C)NC=O` [Orlistat] (stock concentration (mM, diluted 1:100): 10), the “CDA2-GFP sporulation assay sensitivity score” value in assay [1] was -2.33 (inactive). Also, the “HIS4 meiotic recombination assay sensitivity score” value in assay [2] is -1.52 (inactive). Also, the growth sensitivity score in assay [3] is -0.73 (inactive); in assay [4], 0.78 (inactive).
The like results for `O=C(NCCN1CCOCC1)c1ccc(Cl)cc1` [Moclobemide] (stock concentration (mM, diluted 1:100): 10) were, in that order, 0.72 (inactive), -1.83 (inactive), 0.15 (inactive) and -0.18 (inactive).
